Among all 2,400 compounds or so, about 750 (31%) were called active.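 How the source made its calls: active means median signal gain over dofetilide-blocked control wells reaching their mean plus 3 SD, so readout 1 at least 0; inactive means the rest.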 The list shows a part of the results.
target: Voltage-gated inwardly rectifying potassium channel KCNH2 (Homo sapiens) (UniProt Q12809); assay: modulators restoring hERG flux under dofetilide – cell-based, thallium flux, duplicate retest, dofetilide IC70, confirmation (AID 1835); details: hERG cell line, FluxOR thallium flux, dofetilide-blocked; at 10 µM; stronger effect = higher value
Sequence (Q12809 whole entry, looked up): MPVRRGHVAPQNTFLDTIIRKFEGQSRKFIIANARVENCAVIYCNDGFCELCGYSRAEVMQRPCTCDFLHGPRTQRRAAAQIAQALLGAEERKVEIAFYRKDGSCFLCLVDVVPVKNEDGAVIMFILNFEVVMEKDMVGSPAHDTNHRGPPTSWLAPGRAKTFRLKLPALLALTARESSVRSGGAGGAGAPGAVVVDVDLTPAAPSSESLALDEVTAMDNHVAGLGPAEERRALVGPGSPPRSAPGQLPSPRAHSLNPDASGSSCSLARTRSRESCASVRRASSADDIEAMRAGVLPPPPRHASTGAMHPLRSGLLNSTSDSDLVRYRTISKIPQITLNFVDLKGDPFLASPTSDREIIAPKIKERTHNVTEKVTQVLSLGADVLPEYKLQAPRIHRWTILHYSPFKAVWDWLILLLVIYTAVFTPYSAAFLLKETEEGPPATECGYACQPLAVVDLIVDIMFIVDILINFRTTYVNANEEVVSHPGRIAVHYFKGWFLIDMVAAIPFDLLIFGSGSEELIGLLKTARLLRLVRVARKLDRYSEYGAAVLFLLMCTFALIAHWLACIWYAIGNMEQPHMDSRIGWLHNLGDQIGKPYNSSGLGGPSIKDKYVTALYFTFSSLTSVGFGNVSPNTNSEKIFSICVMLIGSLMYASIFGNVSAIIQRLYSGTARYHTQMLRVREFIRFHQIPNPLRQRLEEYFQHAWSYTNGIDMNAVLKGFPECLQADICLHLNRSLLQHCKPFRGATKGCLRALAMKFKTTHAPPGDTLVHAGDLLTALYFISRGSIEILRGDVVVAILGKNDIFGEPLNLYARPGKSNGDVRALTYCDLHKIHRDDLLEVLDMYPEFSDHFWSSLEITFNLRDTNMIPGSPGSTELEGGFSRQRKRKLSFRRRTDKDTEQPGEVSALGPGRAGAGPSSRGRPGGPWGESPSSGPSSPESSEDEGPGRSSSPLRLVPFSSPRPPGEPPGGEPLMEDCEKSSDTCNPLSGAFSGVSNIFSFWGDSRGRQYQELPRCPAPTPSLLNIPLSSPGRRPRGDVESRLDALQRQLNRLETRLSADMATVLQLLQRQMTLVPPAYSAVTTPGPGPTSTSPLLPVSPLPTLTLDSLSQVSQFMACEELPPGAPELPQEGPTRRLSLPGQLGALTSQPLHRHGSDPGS

For O=C(COc1nsnc1N1CCOCC1)Nc1ccc(Cl)cc1, which activity increase over dofetilide control, less the hit threshold is on record?
Its activity increase over dofetilide control, less the hit threshold is -21% (inactive).

With O=C(CN1C(=O)S/C(=C\c2cc(Cl)c(O)c(Cl)c2)C1=O)Nc1ccccc1 as the compound, how does the activity increase over dofetilide control, less the hit threshold read?
The activity increase over dofetilide control, less the hit threshold was -21% (inactive).

For Cc1cc(C(=O)Nc2cccc3ccccc23)c(C)o1, which activity increase over dofetilide control, less the hit threshold is on record?
Its activity increase over dofetilide control, less the hit threshold is -12% (inactive).

For COC(=O)c1ccccc1NC(=O)C1CCCN(S(C)(=O)=O)C1 (configuration not stated), which activity increase over dofetilide control, less the hit threshold is on record?
Its activity increase over dofetilide control, less the hit threshold is -17% (inactive).

With COc1ccc(NC(=O)CCN2C(=O)C3C4C=CC(C4)C3C2=O)cc1 (configuration not stated) as the compound, how does the activity increase over dofetilide control, less the hit threshold read?
Its activity increase over dofetilide control, less the hit threshold is -14% (inactive).

With Cc1oc(-c2cccs2)nc1CN1CCC(C(=O)N2CCCC2)CC1 as the compound, how does the activity increase over dofetilide control, less the hit threshold read?
Its activity increase over dofetilide control, less the hit threshold is -11% (inactive).

For COc1ccc(/C=C2\SC(c3ccc(C)cc3)=NC2=O)cc1OC, which activity increase over dofetilide control, less the hit threshold is on record?
The activity increase over dofetilide control, less the hit threshold was 112% (active).

With COc1cc(C(=O)Nc2ccc(O)cc2C(=O)O)ccc1OC(C)=O as the compound, how does the activity increase over dofetilide control, less the hit threshold read?
The activity increase over dofetilide control, less the hit threshold was 1% (active).

For Cc1ccc2c(c1)c1c(n2CC(O)Cn2nc(C)c(Br)c2C)CCCC1 (configuration not stated), which activity increase over dofetilide control, less the hit threshold is on record?
Its activity increase over dofetilide control, less the hit threshold is -8% (inactive).

How did the activity increase over dofetilide control, less the hit threshold turn out when O=C(NC(=S)N1CCc2ccccc21)c1ccco1 was run?
The activity increase over dofetilide control, less the hit threshold was -11% (inactive).

How did the activity increase over dofetilide control, less the hit threshold turn out when COC(=O)c1sccc1NC(=S)N1CCN(C)CC1 was run?
The activity increase over dofetilide control, less the hit threshold was -19% (inactive).

For COc1ccccc1C(=O)Nc1ccc(C(=O)N2CCCC2)cc1, which activity increase over dofetilide control, less the hit threshold is on record?
Its activity increase over dofetilide control, less the hit threshold is 0% (inactive).

For COC(=O)c1ccc(NC(=S)NC(=O)c2cc(-c3ccccc3)nc3ccccc23)cc1, which activity increase over dofetilide control, less the hit threshold is on record?
Its activity increase over dofetilide control, less the hit threshold is 11% (active).

Cc1cccc(/C=C2/S/C(=N/N=C3\CC4CCC3(C)C4(C)C)NC2=O)c1 (configuration not stated) was tested. Which activity increase over dofetilide control, less the hit threshold did it give?
Its activity increase over dofetilide control, less the hit threshold is 5% (active).

With CCOc1cc(N2CCOCC2)c(OCC)cc1NC(=O)Cc1ccccc1 as the compound, how does the activity increase over dofetilide control, less the hit threshold read?
Its activity increase over dofetilide control, less the hit threshold is -2% (inactive).

How did the activity increase over dofetilide control, less the hit threshold turn out when CCOC(=O)Cc1csc(NC(=S)NC(=O)c2ccc(Cl)cc2)n1 was run?
Its activity increase over dofetilide control, less the hit threshold is 11% (active).

With CCn1c(SCC(=O)NC(=O)NCc2ccco2)nc2sc(C)c(C)c2c1=O as the compound, how does the activity increase over dofetilide control, less the hit threshold read?
The activity increase over dofetilide control, less the hit threshold was 18% (active).

Which activity increase over dofetilide control, less the hit threshold does the source give for COc1cccc(/C=N/Nc2nc3ccccc3[nH]2)c1O here?
The activity increase over dofetilide control, less the hit threshold was -4% (inactive).

O=C(COc1ccc(Cl)cc1Cl)NC(=S)Nc1ccccc1C(=O)O was tested. Which activity increase over dofetilide control, less the hit threshold did it give?
Its activity increase over dofetilide control, less the hit threshold is -6% (inactive).

CCN(CCCn1c(=S)[nH]c2ncccc2c1=O)c1ccccc1 was tested. Which activity increase over dofetilide control, less the hit threshold did it give?
The activity increase over dofetilide control, less the hit threshold was -2% (inactive).

Which activity increase over dofetilide control, less the hit threshold does the source give for COC(=O)c1c(NS(=O)(=O)Cc2ccccc2)sc2c1CCCC2 here?
Its activity increase over dofetilide control, less the hit threshold is 31% (active).

Which activity increase over dofetilide control, less the hit threshold does the source give for C/C(=C\C(=O)c1ccncc1)Nc1ccccc1O here?
Its activity increase over dofetilide control, less the hit threshold is -7% (inactive).

Which activity increase over dofetilide control, less the hit threshold does the source give for CC(=O)c1cccc(NC(=O)NCc2cccs2)c1 here?
The activity increase over dofetilide control, less the hit threshold was -23% (inactive).

How did the activity increase over dofetilide control, less the hit threshold turn out when COC(=O)c1cc(S(=O)(=O)NCC2CCN(Cc3cc(C)ccc3C)CC2)c[nH]1 was run?
The activity increase over dofetilide control, less the hit threshold was -12% (inactive).

Which activity increase over dofetilide control, less the hit threshold does the source give for Cc1cc(=O)[nH]c(SCC(=O)NC2CCCCC2)n1 here?
Its activity increase over dofetilide control, less the hit threshold is 0% (inactive).

O=C1C=C(Nc2cccc3cccnc23)c2ccccc2C1=O was tested. Which activity increase over dofetilide control, less the hit threshold did it give?
Its activity increase over dofetilide control, less the hit threshold is -5% (inactive).

For CC(C)=CC(=O)OCC(=O)Nc1ccc(SC(F)F)cc1, which activity increase over dofetilide control, less the hit threshold is on record?
The activity increase over dofetilide control, less the hit threshold was -16% (inactive).

Cc1ccc2c(c1)C1CN(C)CCC1N2C(=S)NC(=O)c1ccc(Br)cc1 (configuration not stated) was tested. Which activity increase over dofetilide control, less the hit threshold did it give?
The activity increase over dofetilide control, less the hit threshold was -26% (inactive).

Cc1ccc(C(C#N)c2ccc3c(C(F)(F)F)cc(C(F)(F)F)nc3n2)cc1 (configuration not stated) was tested. Which activity increase over dofetilide control, less the hit threshold did it give?
The activity increase over dofetilide control, less the hit threshold was 8% (active).

For COc1ccc(C(=O)NN/C(C)=C/C(=O)c2ccccc2)cc1, which activity increase over dofetilide control, less the hit threshold is on record?
Its activity increase over dofetilide control, less the hit threshold is -26% (inactive).

C=CCc1cccc(C2Nc3ccccc3C(=O)N2O)c1O (configuration not stated) was tested. Which activity increase over dofetilide control, less the hit threshold did it give?
The activity increase over dofetilide control, less the hit threshold was 1% (active).

CC(C)(C)c1cc(C(=O)NNC(=O)c2ccc(Cl)cc2)no1 was tested. Which activity increase over dofetilide control, less the hit threshold did it give?
Its activity increase over dofetilide control, less the hit threshold is 29% (active).

For COc1ccc(C(=O)CC(=O)C(=O)Nc2ccccc2)cc1, which activity increase over dofetilide control, less the hit threshold is on record?
The activity increase over dofetilide control, less the hit threshold was 5% (active).

How did the activity increase over dofetilide control, less the hit threshold turn out when COc1ccc(C(=O)NNC(=O)C(=O)Nc2cccc3ccccc23)cc1 was run?
The activity increase over dofetilide control, less the hit threshold was 51% (active).

COC(=O)C1=NN(C(=O)c2cccc(Br)c2)C(O)(c2ccc(Cl)cc2)C1 (configuration not stated) was tested. Which activity increase over dofetilide control, less the hit threshold did it give?
Its activity increase over dofetilide control, less the hit threshold is 86% (active).

For Cc1cccc(/C=C/C(=O)c2cc(Br)ccc(=O)c2O)c1, which activity increase over dofetilide control, less the hit threshold is on record?
The activity increase over dofetilide control, less the hit threshold was -14% (inactive).

How did the activity increase over dofetilide control, less the hit threshold turn out when COc1ccc(C(=O)CC(=O)C(=O)Nc2ccccc2C(F)(F)F)cc1 was run?
The activity increase over dofetilide control, less the hit threshold was 13% (active).

How did the activity increase over dofetilide control, less the hit threshold turn out when O=C(CCNC(=O)C1CCN(S(=O)(=O)c2ccc(F)cc2)CC1)NCc1ccc(Cl)cc1 was run?
The activity increase over dofetilide control, less the hit threshold was -16% (inactive).

Which activity increase over dofetilide control, less the hit threshold does the source give for COc1ccc(C(=O)NC(=S)N2CCC(C)CC2)cc1Br here?
The activity increase over dofetilide control, less the hit threshold was 26% (active).

For O=C(CSc1nnc(-c2ccncc2)o1)c1cccc([N+](=O)[O-])c1, which activity increase over dofetilide control, less the hit threshold is on record?
The activity increase over dofetilide control, less the hit threshold was -10% (inactive).

Which activity increase over dofetilide control, less the hit threshold does the source give for COc1ccc2[nH]c3c(=O)n(CCN4CCOCC4)cnc3c2c1 here?
The activity increase over dofetilide control, less the hit threshold was -14% (inactive).

With NC(=O)c1cccc(N=Cc2cc(Cl)cc(Cl)c2O)c1 as the compound, how does the activity increase over dofetilide control, less the hit threshold read?
Its activity increase over dofetilide control, less the hit threshold is 6% (active).

Which activity increase over dofetilide control, less the hit threshold does the source give for Cc1cc(OCc2ccc(C(=O)Nc3ccc(C(=O)O)cc3)o2)ccc1Cl here?
The activity increase over dofetilide control, less the hit threshold was -22% (inactive).

Which activity increase over dofetilide control, less the hit threshold does the source give for COc1ccc(N2C(=O)/C(=C/c3cccs3)NC2=S)cc1 here?
Its activity increase over dofetilide control, less the hit threshold is -21% (inactive).

Which activity increase over dofetilide control, less the hit threshold does the source give for Cc1ccc(-n2nc3ccc(N)cc3n2)c(C)c1 here?
The activity increase over dofetilide control, less the hit threshold was -28% (inactive).

With COc1ccc(-c2cc(=O)oc3cc(OCC(C)=O)ccc23)cc1 as the compound, how does the activity increase over dofetilide control, less the hit threshold read?
Its activity increase over dofetilide control, less the hit threshold is -27% (inactive).

How did the activity increase over dofetilide control, less the hit threshold turn out when CCCc1cc(C(=O)NNC(=S)Nc2cccc(C)c2)cs1 was run?
Its activity increase over dofetilide control, less the hit threshold is -22% (inactive).

With Cc1ccccc1NC(=O)CN1C(=O)S/C(=C\c2ccc(-c3cc(C(=O)O)ccc3C)o2)C1=O as the compound, how does the activity increase over dofetilide control, less the hit threshold read?
Its activity increase over dofetilide control, less the hit threshold is -3% (inactive).

Cc1ccc(C(=O)NC(=S)N(C)C2CCCCC2)cc1Br was tested. Which activity increase over dofetilide control, less the hit threshold did it give?
Its activity increase over dofetilide control, less the hit threshold is -5% (inactive).

How did the activity increase over dofetilide control, less the hit threshold turn out when CC(=O)N(C1=C(N)C(=O)c2ccccc2C1=O)C(C)C was run?
The activity increase over dofetilide control, less the hit threshold was -12% (inactive).

For Oc1c(N=NC(=S)Nc2ccccc2F)c2ccccc2n1Cc1ccccc1Cl, which activity increase over dofetilide control, less the hit threshold is on record?
The activity increase over dofetilide control, less the hit threshold was -2% (inactive).

With O=C(CNC1CCCCCC1)Nc1ccccc1N1CCOCC1 as the compound, how does the activity increase over dofetilide control, less the hit threshold read?
The activity increase over dofetilide control, less the hit threshold was -12% (inactive).

For Cc1cccc2nc(-c3cccnc3)c(NCCC(C)C)n12, which activity increase over dofetilide control, less the hit threshold is on record?
Its activity increase over dofetilide control, less the hit threshold is -70% (inactive).

How did the activity increase over dofetilide control, less the hit threshold turn out when CCC1CCCCN1C(=S)NC(=O)c1cccs1 (configuration not stated) was run?
Its activity increase over dofetilide control, less the hit threshold is 4% (active).

How did the activity increase over dofetilide control, less the hit threshold turn out when Cc1ccc(NC(=O)C2C3CCC(O3)C2C(=O)O)cc1C (configuration not stated) was run?
Its activity increase over dofetilide control, less the hit threshold is -1% (inactive).

How did the activity increase over dofetilide control, less the hit threshold turn out when CCCCCCC1CCC(C(=O)N2CCOCC2)CC1 (configuration not stated) was run?
The activity increase over dofetilide control, less the hit threshold was -5% (inactive).

How did the activity increase over dofetilide control, less the hit threshold turn out when CCOC(=O)c1n[nH]n2c1nc(=S)c1ccccc12 was run?
The activity increase over dofetilide control, less the hit threshold was 46% (active).

Cc1ccsc1/C=C1/SC(=O)N(CC(=O)N2CCCC2)C1=O was tested. Which activity increase over dofetilide control, less the hit threshold did it give?
The activity increase over dofetilide control, less the hit threshold was -4% (inactive).

Which activity increase over dofetilide control, less the hit threshold does the source give for Oc1oc(-c2cccc3ccccc23)nc1/C=N/c1nccs1 here?
The activity increase over dofetilide control, less the hit threshold was 4% (active).

COc1ccc(NC(=O)c2onc(C)c2Cl)cc1 was tested. Which activity increase over dofetilide control, less the hit threshold did it give?
The activity increase over dofetilide control, less the hit threshold was -10% (inactive).

How did the activity increase over dofetilide control, less the hit threshold turn out when O=C(COc1ccc(C(=O)c2ccccc2)cc1)Nc1cccnc1 was run?
Its activity increase over dofetilide control, less the hit threshold is 4% (active).

C/C(=N\NC(=O)c1cc2ccccc2cc1O)c1ccc(C)o1 was tested. Which activity increase over dofetilide control, less the hit threshold did it give?
Its activity increase over dofetilide control, less the hit threshold is 50% (active).

How did the activity increase over dofetilide control, less the hit threshold turn out when COc1ccccc1NC(=O)C1CCCN1C(=O)NCc1ccccc1 (configuration not stated) was run?
The activity increase over dofetilide control, less the hit threshold was -21% (inactive).

O=C(Nc1ccccc1)OCCCCCOC(=O)Nc1ccccc1 was tested. Which activity increase over dofetilide control, less the hit threshold did it give?
The activity increase over dofetilide control, less the hit threshold was -11% (inactive).

How did the activity increase over dofetilide control, less the hit threshold turn out when COc1ccc(/C=C/C(=O)Nc2ccccc2C(=O)O)cc1 was run?
Its activity increase over dofetilide control, less the hit threshold is 5% (active).

O=C(NC(=S)Nc1cc(C(F)(F)F)ccc1N1CCOCC1)c1ccco1 was tested. Which activity increase over dofetilide control, less the hit threshold did it give?
The activity increase over dofetilide control, less the hit threshold was 10% (active).

Which activity increase over dofetilide control, less the hit threshold does the source give for O=c1cc(O)c2ccccc2n1Cc1ccccc1Cl here?
Its activity increase over dofetilide control, less the hit threshold is -8% (inactive).

Source: PubChem BioAssay AID1835 (Johns Hopkins Ion Channel Center, 2009)
